Assay [1] is described as follows: qHTS assay to identify aromatase inhibitors - cell viability counter screen (AID 743084).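 Note: cells stimulated with testosterone during compound exposure; nearly all actives have a fitted effect of over 55% in size.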 For orientation: Quantitative high-throughput screening tests each substance at several concentrations.
Assay [2] addresses Aryl hydrocarbon receptor (Homo sapiens) (UniProt P35869). Description: qHTS assay to identify small molecule that activate the aryl hydrocarbon receptor (AhR) signaling pathway (AID 743085).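 Note: HG2L7.5c1 human HepG2 liver cells with stably integrated DRE-driven firefly reporter; series mostly up to about 70 µM; nearly all actives have a fitted effect of over 15% in size.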 In short, it runs like this: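 A multiplexed format paired cell viability (CellTiter-Fluor fluorescence) with AhR-dependent luciferase output (ONE-Glo luminescence) in the same wells of HepG2 DRE-luc cells after 24 h compound exposure at 37C.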

The target of assay [3] is Peroxisome proliferator-activated receptor gamma (Homo sapiens) (UniProt P37231). The assay can be described thus: qHTS assay to identify small molecule agonists of the peroxisome proliferator-activated receptor gamma (PPARg) signaling pathway (AID 743094; active = well fitted activation curve with a large enough effect in the signal ratio in the repeat runs, not every such curve was filed as active; the % refers to the signal ratio). In short, it runs like this: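 Quantitative HTS agonist mode: stable HEK293H line with UAS-beta-lactamase reporter under PPARg control, 17 h compound exposure at 37C, fluorescence after 1 h FRET substrate loading at room temperature.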
Sequence of Peroxisome proliferator-activated receptor gamma (Homo sapiens) (P37231 whole entry, looked up): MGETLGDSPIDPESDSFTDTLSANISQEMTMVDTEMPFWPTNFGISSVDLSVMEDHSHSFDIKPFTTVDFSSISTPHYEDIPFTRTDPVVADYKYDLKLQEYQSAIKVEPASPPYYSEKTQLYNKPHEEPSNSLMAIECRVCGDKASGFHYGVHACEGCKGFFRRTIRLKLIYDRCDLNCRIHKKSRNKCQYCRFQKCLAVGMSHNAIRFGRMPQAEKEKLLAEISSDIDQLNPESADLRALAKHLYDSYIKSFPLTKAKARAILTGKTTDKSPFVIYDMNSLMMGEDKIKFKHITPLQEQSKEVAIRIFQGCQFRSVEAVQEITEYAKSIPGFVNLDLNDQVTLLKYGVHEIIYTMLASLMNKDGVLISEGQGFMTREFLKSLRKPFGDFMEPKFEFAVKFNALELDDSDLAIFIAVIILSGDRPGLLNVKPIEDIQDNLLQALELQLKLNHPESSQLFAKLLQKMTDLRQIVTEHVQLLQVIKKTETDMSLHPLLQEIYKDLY

A short description of assay [4]: qHTS assay to identify small molecule antagonists of the peroxisome proliferator-activated receptor gamma (PPARg) signaling pathway - cell viability counter screen (AID 743194). Note: nearly all actives have a fitted effect of over 55% in size. The gist of the method: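 PPARg-UAS-bla HEK293H cells were plated, rested 5 h at 37 C, then treated with compounds plus rosiglitazone (50 nM final) for 17 h at 37 C; viability was then read by CellTiter-Glo luminescence after 30 min at room temperature.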

Assay [5] in a line: qHTS assay for small molecule agonists of the antioxidant response element (ARE) signaling pathway - cell viability counter screen (AID 743203; calls by dose curve; note: nearly all actives have a fitted effect of over 55% in size). In short, it runs like this:
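Seeded at 2,000 cells/well, ARE-bla HepG2 cells were incubated 5 hrs before compound addition. After 16 hrs of treatment at 37C with 5% CO2, CellTiter-Glo reagent was added and luminescence read 30 min later.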

Assay [6] is described as follows: qHTS assay for small molecule activators of the heat shock response signaling pathway - cell viability counter screen (AID 743209). Note: nearly all actives have a fitted effect of over 50% in size. Note: potency is the fitted concentration of half-maximal effect. In short, it runs like this: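 First, HSE-bla HeLa cells were seeded at 1500 cells/well and kept overnight at 37 C. Next, compounds were pinned in and incubated 5 h. After the FRET substrate step, CellTiter-Glo was added and luminescence read 30 min later.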

Assay [7] is described as follows: qHTS assay for small molecule activators of the heat shock response signaling pathway (AID 743210; active = well fitted activation curve with a large enough effect in the signal ratio in the repeat runs, with a control signal flat, not every such curve was filed as active; the % refers to the signal ratio; note: series mostly up to about 63 µM). In short, it runs like this:
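HSE-bla HeLa cells (beta-lactamase reporter under heat shock response elements) were exposed to compounds for 5 h at 37 C, then loaded with LiveBLAzer B/G FRET substrate for 2.5 h at room temperature before fluorescence reading.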

Assay [8] can be described thus: qHTS assay to identify small molecule that activate the aryl hydrocarbon receptor (AhR) signaling pathway - cell viability counter screen (AID 743086).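 Note: HepG2 liver cells carrying the AhR DRE luciferase reporter; series mostly up to about 70 µM; nearly all actives have a fitted effect of over 45% in size.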 In short, it runs like this:
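HepG2-AhR-luc (HG2L7.5c1) cells, 4000/well, were preincubated 5 h at 37C, exposed to compound in qHTS format for 24 hr at 37C, then given CellTiter-Fluor for 30 min; viability was read as fluorescence in the reporter wells.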

Assay [9] can be described thus: qHTS assay for small molecule agonists of the antioxidant response element (ARE) signaling pathway (AID 743202; active = well fitted activation curve with a large enough effect in the signal ratio in the repeat runs, not every such curve was filed as active; the % refers to the signal ratio; note: potency is the fitted concentration of half-maximal effect). The gist of the method:
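Read-out: LiveBLAzer B/G FRET substrate fluorescence after 2 h at room temperature, following 16 h compound treatment at 37 C of HepG2 cells carrying an ARE-driven beta-lactamase reporter.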

Assay [10] addresses Peroxisome proliferator-activated receptor gamma (Homo sapiens) (UniProt P37231). The assay can be described thus: qHTS assay to identify small molecule antagonists of the peroxisome proliferator-activated receptor gamma (PPARg) signaling pathway (AID 743191; calls by dose curve; note: series mostly up to about 63 µM; nearly all actives have a fitted effect of over 30% in size). The gist of the method:
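GeneBLAzer PPARg UAS-bla HEK293H cells carrying a UAS-driven beta-lactamase reporter were plated at 3000 cells/well, preincubated 5 h at 37C, then given compound for 17 h at 37C; LiveBLAzer B/G FRET substrate was read after 1 h at room temperature.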

Records with an inconclusive call do not appear. Unmarked numbers belong to inactive results. The source made the active and inactive calls. Unless noted, calls come from the whole dose curve; as a rule, active = well fitted curve in the direction sought with a large enough effect in the repeat runs; inconclusive = weak or mixed curves; inactive = no such curve, though single readings can be large; an effect the other way counts as inactive or inconclusive.

Sequence of Aryl hydrocarbon receptor (Homo sapiens) (P35869 whole entry, looked up): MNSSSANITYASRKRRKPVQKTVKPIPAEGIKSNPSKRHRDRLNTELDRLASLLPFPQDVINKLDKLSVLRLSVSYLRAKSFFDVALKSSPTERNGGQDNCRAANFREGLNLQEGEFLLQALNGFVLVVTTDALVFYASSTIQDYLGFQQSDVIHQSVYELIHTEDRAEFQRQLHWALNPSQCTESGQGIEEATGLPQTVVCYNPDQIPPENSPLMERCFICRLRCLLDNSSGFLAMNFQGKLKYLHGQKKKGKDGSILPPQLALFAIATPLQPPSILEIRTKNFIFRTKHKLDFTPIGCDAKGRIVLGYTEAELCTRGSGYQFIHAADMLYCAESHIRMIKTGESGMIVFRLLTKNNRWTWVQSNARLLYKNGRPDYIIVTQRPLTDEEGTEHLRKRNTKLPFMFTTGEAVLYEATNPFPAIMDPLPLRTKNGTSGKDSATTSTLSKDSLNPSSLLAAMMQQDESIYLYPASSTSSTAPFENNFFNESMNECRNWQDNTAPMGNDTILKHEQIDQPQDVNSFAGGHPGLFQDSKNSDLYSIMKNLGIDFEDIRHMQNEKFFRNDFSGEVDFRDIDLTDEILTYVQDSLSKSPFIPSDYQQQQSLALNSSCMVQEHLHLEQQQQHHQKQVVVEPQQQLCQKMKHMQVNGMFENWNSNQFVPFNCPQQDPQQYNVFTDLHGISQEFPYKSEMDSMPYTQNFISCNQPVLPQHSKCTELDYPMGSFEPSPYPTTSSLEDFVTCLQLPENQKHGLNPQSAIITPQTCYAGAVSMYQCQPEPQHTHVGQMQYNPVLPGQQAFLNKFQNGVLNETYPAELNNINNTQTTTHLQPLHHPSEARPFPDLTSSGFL

As to `CCCC(=O)OC(=O)CCC`, the Potency entry in assay [1], in assay [2], in [4], in [5], in [6] and in assay [7] was “inactive” throughout. In addition, the result in assay [3] was inactive.

Regarding `CCOC(=O)C(C)O` (centres undefined), the Potency entry in [1], in assay [2], in [8], in [4], in assay [9] and in assay [5] was “inactive” each time. In addition, the Potency result in [6] and in assay [7] was “inactive” throughout.

Take `CCCCCCCCCCCCCC(=O)OCC(O)CO` (centres undefined): the Potency entry in assay [1], in [2], in [8], in [4], in assay [9] and in assay [6] was “inactive” in each case. The Potency result in assay [7] was “inactive”.

With `COc1cc(S(=O)(=O)Nc2ccccc2)c(OC)cc1N`, the Potency entry in [1], in [2], in assay [10], in assay [4] and in assay [6] was “inactive” throughout. For the same compound, the result in [3] was inactive.

Regarding `Nc1ccn([C@H]2CS[C@@H](CO)O2)c(=O)n1`, the Potency entry in assay [1], in assay [2], in assay [8], in [5], in assay [6] and in [7] was “inactive” each time.

`CCCCCCC(O)CCOC(C)=O` (centres undefined): the Potency entry in assay [1], in assay [2], in assay [4], in assay [9], in [5] and in assay [6] was “inactive” throughout. For the same compound, the Potency entry in assay [7] was “inactive”. Further, the outcome in [3] was inactive.

For the compound `O=C(O)c1cccc(C[C@@H]2COc3ccc(OCc4nc5cc(F)ccc5s4)cc3[C@@H]2O)c1`, the Potency entry in assay [1], in assay [2], in assay [8], in [6] and in assay [7] was “inactive” throughout.

With `CC(C(=O)O)c1ccc(C(=O)c2cccs2)cc1` (centres undefined), the Potency entry in assay [1], in [2], in [8], in assay [4], in assay [9] and in [5] was “inactive” each time. Further, the Potency result in [6] and in assay [7] was “inactive” in each case.

For the compound `CC(=O)NNC(C)=O`, the Potency entry in assay [1], in assay [2], in assay [8], in [4], in assay [9] and in assay [6] was “inactive” in each case.

Turning to `Nc1c(Cl)cc(Cl)cc1[N+](=O)[O-]`, the Potency result in assay [1], in assay [2], in [8], in assay [4], in [5] and in assay [6] was “inactive” in each case.

Take `COc1ccc(CCN(C)CCCN2CCc3cc(OC)c(OC)cc3CC2=O)cc1OC`: the Potency result in assay [1], in assay [2], in assay [4], in [5] and in assay [6] was “inactive” throughout. Besides, the call in [3] was inactive.

Regarding `COc1ccc(N)c([N+](=O)[O-])c1`, the Potency result in assay [1], in assay [2], in assay [4], in assay [9], in [5] and in assay [6] was “inactive” each time. Also, the Potency result in [7] was “inactive”. The call in [3] was inactive.

Consider `CC(=O)C(C)=O`, for which the Potency entry in assay [1], in assay [2], in assay [4], in [9], in [5] and in assay [6] was “inactive” in each case. Also, the Potency result in assay [7] is “inactive”. In addition, the compound was classed as inactive in assay [3].

As to `O=C(NS(=O)(=O)/C=C/c1ccccc1)c1ccc(F)cc1Cl`, the Potency entry in [1], in assay [2], in assay [8], in assay [4], in [5] and in [6] was “inactive” in each case. Moreover, the Potency result in assay [7] is “inactive”.

As to `O=P(O)(O)Oc1ccccc1`, the Potency result in assay [1], in [2], in assay [10], in assay [4], in [5] and in assay [6] was “inactive” each time. The outcome in assay [3] was inactive.

Regarding `CC(C)c1ccc(C(=O)N=C(N)N)cc1S(C)(=O)=O`, the Potency entry in [1], in assay [2], in assay [10], in assay [4], in assay [6] and in assay [7] was “inactive” each time. The result in assay [3] was inactive.

For the compound `CCCc1nc2c(C)cc(-c3nc4ccccc4n3C)cc2n1Cc1ccc(-c2ccccc2C(=O)O)cc1`, the Potency entry in [1], in [2], in assay [8], in [4] and in assay [6] was “inactive” throughout. The Potency in assay [9] is 26.6 µM (active).

As to `O=c1[nH]c2cc(C(F)(F)F)c(N3CCOCC3)cc2n(CP(=O)(O)O)c1=O`, the Potency result in [1], in [2], in assay [10], in [4], in assay [5] and in [6] was “inactive” in each case. The Potency entry in assay [7] was “inactive”. For the same compound, the compound was classed as inactive in [3].

For the compound `Cc1ccc(Cl)cc1N`, the Potency entry in assay [1], in assay [2], in assay [10], in assay [4], in assay [9] and in [5] was “inactive” each time. Besides, the Potency result in assay [6] and in [7] was “inactive” throughout. Besides, the outcome in [3] was inactive.

Consider `CC(=O)C(=O)CC(C)C`, for which the Potency entry in [1], in [2], in assay [4], in assay [9] and in assay [6] was “inactive” in each case. In [3], the result was inactive.

For `Cc1cccc(C)c1NC(=O)c1cc(S(N)(=O)=O)c(Cl)cc1O`, the Potency entry in [1], in [2], in assay [10], in assay [4], in assay [5] and in assay [6] was “inactive” each time. Moreover, the Potency entry in assay [7] was “inactive”. Besides, the compound was called inactive in [3].

Turning to `CCCCCCCCCCCSCC(=O)O`, the Potency entry in assay [1], in assay [2], in [8] and in assay [4] was “inactive” throughout. Moreover, the Potency in [6] was 49 µM (active).

`Cc1ccc(S(=O)(=O)NC(=O)NC2CCCCC2)cc1`: the Potency result in [1], in assay [2], in assay [10], in assay [4], in assay [9] and in assay [5] was “inactive” in each case. For the same compound, the Potency result in assay [6] and in [7] was “inactive” throughout. Besides, in [3], the call was inactive.

On to `CC(=O)OCCC(C)CC(C)(C)C` (centres undefined), for which the Potency entry in assay [1], in [2], in assay [10], in assay [4], in assay [9] and in assay [6] was “inactive” throughout. The Potency entry in assay [7] was “inactive”. Further, in assay [3], the call was inactive.

For the origin of these results see PubChem BioAssay (Tox21).
